Data as given in publication PMC7862700, “An all-to-all approach to the identification of sequence-specific readers for epigenetic DNA modifications on cytosine”.

Experiments:
Assay in all cases: DAPPL (digital affinity profiling via proximity ligation, sequencing); 10 mM Tris-HCl pH 7.5, 50 mM NaCl, 1 mM DTT, 4% glycerol, room temperature, 30 min; GST-TFs on glutathione beads, 16-mer random dsDNA library, 0.1% formaldehyde crosslink after washing; high values mean tight binding
Conditions in all cases: protein: recombinant; tags: N-terminal GST; dsDNA, one strand shown
FLI1 = target: T1, FLI1 (Homo sapiens, UniProt Q01543 1-452)
T1 sequence: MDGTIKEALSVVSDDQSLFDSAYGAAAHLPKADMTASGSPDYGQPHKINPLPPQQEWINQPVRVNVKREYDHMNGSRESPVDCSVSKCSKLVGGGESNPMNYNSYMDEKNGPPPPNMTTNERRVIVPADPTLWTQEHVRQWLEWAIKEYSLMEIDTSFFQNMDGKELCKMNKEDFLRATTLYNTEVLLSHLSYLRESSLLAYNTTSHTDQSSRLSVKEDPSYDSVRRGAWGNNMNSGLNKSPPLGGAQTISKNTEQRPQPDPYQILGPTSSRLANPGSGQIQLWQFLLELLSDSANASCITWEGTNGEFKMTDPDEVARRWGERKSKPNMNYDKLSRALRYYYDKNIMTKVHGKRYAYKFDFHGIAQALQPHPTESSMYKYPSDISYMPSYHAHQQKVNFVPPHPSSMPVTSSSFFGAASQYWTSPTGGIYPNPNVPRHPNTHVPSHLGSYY
Outline: (§1)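 Human transcription factors were made in yeast as GST fusions, captured on glutathione beads and barcoded with DNA. With a tag-only sample included, the pool was incubated with 200 nmole of a random double-stranded 16-mer DNA library in Tris/NaCl/DTT/glycerol buffer at room temperature for 30 min, then crosslinked with 0.1% formaldehyde after washing, ligated by proximity, amplified and sequenced. For binding signal, each hexamer's read frequency for a factor is divided by its frequency for the tag-only sample.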

ELK1 = target: T2, ELK1 (Homo sapiens, UniProt P19419 1-428)
T2 sequence: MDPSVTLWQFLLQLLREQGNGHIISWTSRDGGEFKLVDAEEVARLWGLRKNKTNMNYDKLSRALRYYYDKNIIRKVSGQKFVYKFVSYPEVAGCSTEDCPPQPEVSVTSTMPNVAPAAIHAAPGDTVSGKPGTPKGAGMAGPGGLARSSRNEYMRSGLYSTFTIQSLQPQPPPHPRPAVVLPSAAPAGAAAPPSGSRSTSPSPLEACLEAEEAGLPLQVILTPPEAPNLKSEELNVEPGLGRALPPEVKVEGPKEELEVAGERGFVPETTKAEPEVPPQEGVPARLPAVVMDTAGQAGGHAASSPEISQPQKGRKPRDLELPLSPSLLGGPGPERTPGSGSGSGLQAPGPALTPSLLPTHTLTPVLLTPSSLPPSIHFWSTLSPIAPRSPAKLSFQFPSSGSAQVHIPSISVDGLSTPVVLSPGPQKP
Outline: as §1

ELF1 = ELF1 (Homo sapiens, UniProt P32519 1-619)
Chain of ELF1 (P32519 whole entry): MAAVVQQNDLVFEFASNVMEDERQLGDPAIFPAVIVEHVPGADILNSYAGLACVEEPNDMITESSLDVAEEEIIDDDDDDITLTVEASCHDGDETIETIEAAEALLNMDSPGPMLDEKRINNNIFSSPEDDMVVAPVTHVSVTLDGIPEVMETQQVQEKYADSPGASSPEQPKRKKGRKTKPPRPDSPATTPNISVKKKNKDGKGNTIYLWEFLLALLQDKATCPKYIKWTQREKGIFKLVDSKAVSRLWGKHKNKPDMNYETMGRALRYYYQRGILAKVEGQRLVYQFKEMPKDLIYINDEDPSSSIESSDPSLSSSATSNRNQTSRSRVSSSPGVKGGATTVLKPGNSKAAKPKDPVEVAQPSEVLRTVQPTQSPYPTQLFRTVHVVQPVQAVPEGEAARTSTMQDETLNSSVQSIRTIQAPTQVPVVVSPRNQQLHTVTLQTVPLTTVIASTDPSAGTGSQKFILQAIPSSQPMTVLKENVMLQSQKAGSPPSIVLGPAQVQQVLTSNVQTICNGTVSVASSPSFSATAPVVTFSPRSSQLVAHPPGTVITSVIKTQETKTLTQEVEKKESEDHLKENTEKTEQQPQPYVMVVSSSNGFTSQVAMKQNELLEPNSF
Outline: as §1

SPIB = SPIB (Homo sapiens, UniProt Q01892 1-262)
Chain of SPIB (Q01892 whole entry): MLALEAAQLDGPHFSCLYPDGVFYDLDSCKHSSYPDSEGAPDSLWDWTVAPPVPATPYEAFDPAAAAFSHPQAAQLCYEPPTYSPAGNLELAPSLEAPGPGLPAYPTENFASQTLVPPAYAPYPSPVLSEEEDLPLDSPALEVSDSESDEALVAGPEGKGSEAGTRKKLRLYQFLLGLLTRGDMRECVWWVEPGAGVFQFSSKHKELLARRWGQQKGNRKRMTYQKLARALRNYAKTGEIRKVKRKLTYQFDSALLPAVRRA
Outline: as §1

ELK3 = target: T3, ELK3 (Homo sapiens, UniProt P41970 1-407)
T3 sequence: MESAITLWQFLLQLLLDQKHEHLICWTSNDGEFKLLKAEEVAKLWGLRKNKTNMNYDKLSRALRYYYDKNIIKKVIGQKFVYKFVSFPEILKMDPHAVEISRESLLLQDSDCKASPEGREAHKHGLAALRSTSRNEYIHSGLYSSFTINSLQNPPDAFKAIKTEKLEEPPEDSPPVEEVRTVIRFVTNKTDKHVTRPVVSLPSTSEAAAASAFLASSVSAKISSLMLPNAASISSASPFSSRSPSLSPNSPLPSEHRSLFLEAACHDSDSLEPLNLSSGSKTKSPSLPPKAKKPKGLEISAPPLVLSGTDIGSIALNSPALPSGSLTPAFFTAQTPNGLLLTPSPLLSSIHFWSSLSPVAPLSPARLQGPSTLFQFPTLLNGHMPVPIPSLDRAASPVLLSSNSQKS
Outline: as §1

SPIC = target: T4, SPIC (Homo sapiens, UniProt Q8N5J4 1-248)
T4 sequence: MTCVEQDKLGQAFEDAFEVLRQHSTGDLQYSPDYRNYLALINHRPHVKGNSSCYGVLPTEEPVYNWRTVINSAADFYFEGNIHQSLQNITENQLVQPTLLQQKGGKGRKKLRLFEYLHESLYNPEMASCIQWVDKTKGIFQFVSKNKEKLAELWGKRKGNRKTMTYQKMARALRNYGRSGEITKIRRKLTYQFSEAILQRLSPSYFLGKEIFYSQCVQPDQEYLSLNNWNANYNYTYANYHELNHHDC
Outline: as §1

ELF4 = ELF4 (Homo sapiens, UniProt Q99607 1-663)
Chain of ELF4 (Q99607 whole entry): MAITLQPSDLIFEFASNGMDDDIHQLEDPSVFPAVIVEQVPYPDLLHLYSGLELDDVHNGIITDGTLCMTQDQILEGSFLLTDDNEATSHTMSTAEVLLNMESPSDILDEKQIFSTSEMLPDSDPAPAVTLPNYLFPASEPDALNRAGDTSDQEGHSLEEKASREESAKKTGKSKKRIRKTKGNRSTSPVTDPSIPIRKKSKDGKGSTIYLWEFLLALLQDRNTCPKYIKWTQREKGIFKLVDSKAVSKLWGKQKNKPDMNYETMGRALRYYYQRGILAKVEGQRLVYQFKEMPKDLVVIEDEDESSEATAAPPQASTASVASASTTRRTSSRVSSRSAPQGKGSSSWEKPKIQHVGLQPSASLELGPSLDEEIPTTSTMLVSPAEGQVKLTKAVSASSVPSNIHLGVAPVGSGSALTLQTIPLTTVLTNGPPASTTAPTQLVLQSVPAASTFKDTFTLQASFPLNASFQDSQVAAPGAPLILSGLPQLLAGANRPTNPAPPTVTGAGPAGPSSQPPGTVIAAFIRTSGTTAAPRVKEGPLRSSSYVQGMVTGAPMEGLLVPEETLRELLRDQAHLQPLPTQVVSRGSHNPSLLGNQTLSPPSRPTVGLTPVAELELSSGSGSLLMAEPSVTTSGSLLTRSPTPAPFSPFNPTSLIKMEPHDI
Outline: as §1

ETV2 = target: T5, ETV2 (Homo sapiens, UniProt O00321 1-342)
T5 sequence: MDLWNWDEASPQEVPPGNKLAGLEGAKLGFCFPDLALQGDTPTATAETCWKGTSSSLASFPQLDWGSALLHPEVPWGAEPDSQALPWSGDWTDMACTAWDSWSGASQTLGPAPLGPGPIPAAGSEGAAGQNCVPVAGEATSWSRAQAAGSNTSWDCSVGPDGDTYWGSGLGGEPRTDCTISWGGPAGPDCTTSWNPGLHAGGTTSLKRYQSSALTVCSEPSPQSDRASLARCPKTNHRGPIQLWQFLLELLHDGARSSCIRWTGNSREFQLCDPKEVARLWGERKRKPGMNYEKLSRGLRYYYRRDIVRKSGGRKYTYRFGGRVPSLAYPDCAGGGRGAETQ
Outline: as §1

ELF3 = target: T6, ELF3 (Homo sapiens, UniProt P78545 1-371)
T6 sequence: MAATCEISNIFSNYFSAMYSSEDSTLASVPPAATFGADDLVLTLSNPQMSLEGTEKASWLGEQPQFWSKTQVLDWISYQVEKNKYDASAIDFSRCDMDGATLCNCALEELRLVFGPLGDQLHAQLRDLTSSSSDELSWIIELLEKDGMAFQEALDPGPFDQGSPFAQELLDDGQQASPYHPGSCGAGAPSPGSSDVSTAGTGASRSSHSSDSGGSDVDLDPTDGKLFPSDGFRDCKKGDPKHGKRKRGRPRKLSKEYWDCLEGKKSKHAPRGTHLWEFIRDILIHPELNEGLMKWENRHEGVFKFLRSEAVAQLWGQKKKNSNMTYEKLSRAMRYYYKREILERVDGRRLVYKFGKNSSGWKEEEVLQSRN
Outline: as §1

ETV1 = ETV1 (Homo sapiens, UniProt P50549 1-477)
Chain of ETV1 (P50549 whole entry): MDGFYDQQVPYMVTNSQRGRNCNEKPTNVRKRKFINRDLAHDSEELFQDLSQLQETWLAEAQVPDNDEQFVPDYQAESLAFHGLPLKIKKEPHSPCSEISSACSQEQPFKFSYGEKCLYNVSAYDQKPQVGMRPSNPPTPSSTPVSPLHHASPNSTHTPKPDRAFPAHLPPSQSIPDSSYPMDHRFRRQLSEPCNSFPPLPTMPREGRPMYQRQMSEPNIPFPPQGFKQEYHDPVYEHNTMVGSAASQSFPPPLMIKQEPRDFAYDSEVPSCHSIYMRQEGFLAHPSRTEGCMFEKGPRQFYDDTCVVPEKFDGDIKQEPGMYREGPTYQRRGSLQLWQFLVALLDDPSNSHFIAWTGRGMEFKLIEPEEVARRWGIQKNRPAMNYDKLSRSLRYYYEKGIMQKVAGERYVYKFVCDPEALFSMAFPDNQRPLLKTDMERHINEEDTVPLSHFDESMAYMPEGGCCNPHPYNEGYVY
Outline: as §1

ERF = target: T7, ERF (Homo sapiens, UniProt P50548 1-548)
T7 sequence: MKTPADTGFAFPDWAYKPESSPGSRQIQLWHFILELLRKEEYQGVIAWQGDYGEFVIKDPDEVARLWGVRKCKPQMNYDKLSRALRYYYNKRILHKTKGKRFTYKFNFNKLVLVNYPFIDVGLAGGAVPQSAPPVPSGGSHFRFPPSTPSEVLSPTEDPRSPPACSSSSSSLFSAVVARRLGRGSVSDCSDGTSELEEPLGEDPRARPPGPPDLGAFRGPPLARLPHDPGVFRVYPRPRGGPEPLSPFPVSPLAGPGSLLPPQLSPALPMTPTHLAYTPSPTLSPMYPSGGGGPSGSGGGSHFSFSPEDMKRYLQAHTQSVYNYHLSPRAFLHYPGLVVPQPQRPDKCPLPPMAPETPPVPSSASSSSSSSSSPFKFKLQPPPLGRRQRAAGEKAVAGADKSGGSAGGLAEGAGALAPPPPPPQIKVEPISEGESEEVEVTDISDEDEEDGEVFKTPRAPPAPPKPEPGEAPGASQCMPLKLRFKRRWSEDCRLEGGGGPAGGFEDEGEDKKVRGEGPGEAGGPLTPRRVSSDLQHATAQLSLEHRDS
Outline: as §1

ETV3L = target: T8, ETV3L (Homo sapiens, UniProt Q6ZN32 1-361)
T8 sequence: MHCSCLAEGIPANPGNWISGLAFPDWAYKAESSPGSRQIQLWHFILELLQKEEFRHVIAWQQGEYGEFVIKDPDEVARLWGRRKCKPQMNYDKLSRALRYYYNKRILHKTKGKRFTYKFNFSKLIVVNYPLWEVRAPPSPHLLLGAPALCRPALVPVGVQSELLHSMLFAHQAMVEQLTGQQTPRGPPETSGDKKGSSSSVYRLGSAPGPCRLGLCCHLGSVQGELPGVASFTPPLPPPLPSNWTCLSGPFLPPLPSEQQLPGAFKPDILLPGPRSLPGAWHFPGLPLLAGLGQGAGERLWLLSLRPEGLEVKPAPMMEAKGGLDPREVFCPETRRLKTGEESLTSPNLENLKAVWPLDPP
Outline: as §1

ETS2 = target: T9, ETS2 (Homo sapiens, UniProt P15036 1-469)
T9 sequence: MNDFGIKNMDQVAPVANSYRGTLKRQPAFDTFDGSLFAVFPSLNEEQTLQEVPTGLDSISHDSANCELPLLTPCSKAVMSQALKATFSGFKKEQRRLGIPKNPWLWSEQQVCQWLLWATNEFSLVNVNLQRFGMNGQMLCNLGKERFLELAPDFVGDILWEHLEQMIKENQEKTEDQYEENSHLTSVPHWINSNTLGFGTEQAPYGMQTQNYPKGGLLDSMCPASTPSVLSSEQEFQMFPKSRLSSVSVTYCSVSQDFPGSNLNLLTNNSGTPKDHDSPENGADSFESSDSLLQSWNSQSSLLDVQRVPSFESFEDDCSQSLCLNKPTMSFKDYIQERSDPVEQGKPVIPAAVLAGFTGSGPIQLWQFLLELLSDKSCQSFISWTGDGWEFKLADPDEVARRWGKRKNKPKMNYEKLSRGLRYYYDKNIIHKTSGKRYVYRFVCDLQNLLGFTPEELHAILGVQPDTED
Outline: as §1

ETV7 = target: T10, ETV7 (Homo sapiens, UniProt Q9Y603 1-341)
T10 sequence: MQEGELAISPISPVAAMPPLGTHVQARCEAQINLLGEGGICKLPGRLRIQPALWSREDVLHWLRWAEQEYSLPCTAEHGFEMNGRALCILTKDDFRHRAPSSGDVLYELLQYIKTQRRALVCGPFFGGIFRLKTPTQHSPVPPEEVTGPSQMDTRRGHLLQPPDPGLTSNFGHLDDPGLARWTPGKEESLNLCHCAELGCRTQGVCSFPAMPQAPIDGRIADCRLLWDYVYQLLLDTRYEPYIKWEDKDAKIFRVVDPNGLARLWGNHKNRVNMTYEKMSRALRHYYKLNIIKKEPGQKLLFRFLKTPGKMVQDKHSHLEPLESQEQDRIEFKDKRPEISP
Outline: as §1

ETV3 = target: T11, ETV3 (Homo sapiens, UniProt P41162-2 1-143)
T11 sequence: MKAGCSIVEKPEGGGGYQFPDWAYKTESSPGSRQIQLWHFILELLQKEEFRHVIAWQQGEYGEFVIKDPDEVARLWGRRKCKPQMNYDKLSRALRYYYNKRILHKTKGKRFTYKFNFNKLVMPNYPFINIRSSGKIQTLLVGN
Outline: as §1

ETV6 = ETV6 (Homo sapiens, UniProt P41212 1-452)
Chain of ETV6 (P41212 whole entry): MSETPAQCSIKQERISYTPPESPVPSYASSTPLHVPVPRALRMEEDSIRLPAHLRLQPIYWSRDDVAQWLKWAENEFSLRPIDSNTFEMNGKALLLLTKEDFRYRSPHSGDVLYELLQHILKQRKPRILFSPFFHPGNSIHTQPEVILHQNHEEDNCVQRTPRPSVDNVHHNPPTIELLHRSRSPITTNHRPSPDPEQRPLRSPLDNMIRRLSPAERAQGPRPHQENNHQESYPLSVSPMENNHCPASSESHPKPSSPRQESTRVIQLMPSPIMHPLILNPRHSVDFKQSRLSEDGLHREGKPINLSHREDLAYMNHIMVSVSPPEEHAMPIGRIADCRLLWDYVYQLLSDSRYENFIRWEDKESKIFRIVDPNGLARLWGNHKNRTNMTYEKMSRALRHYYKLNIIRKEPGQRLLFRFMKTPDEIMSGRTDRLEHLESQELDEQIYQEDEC
Outline: as §1

EHF = target: T12, EHF (Homo sapiens, UniProt Q9NZC4 1-300)
T12 sequence: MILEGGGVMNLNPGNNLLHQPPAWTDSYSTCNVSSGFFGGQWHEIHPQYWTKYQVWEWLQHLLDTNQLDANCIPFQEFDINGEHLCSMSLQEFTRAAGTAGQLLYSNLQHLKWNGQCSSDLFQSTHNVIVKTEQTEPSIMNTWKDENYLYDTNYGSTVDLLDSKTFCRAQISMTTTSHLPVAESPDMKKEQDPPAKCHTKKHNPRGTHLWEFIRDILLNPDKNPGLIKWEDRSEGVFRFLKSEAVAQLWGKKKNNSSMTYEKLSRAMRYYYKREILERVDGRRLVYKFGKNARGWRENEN
Outline: as §1

Sequence | binding signal (FLI1) | binding signal (ELK1) | binding signal (ELF1) | binding signal (SPIB) | binding signal (ELK3) | binding signal (SPIC) | binding signal (ELF4) | binding signal (ETV2) | binding signal (ELF3) | binding signal (ETV1) | binding signal (ERF) | binding signal (ETV3L) | binding signal (ETS2) | binding signal (ETV7) | binding signal (ETV3) | binding signal (ETV6) | binding signal (EHF)
TGATTG | 1.16 fold enrichment (6-mer frequency, TF over GST control) | 1.16 fold enrichment (6-mer frequency, TF over GST control) | 1.06 fold enrichment (6-mer frequency, TF over GST control) | 1.09 fold enrichment (6-mer frequency, TF over GST control) | 1.11 fold enrichment (6-mer frequency, TF over GST control) | 1.05 fold enrichment (6-mer frequency, TF over GST control) | 1.02 fold enrichment (6-mer frequency, TF over GST control) | 1.06 fold enrichment (6-mer frequency, TF over GST control) | 1.05 fold enrichment (6-mer frequency, TF over GST control) | 1.1 fold enrichment (6-mer frequency, TF over GST control) | 1.13 fold enrichment (6-mer frequency, TF over GST control) | 1.09 fold enrichment (6-mer frequency, TF over GST control) | 1.01 fold enrichment (6-mer frequency, TF over GST control) | 1.05 fold enrichment (6-mer frequency, TF over GST control) | 1.05 fold enrichment (6-mer frequency, TF over GST control) | 1.04 fold enrichment (6-mer frequency, TF over GST control) | 
CATGGC | 1.1 fold enrichment (6-mer frequency, TF over GST control) | 1.02 fold enrichment (6-mer frequency, TF over GST control) | 1.02 fold enrichment (6-mer frequency, TF over GST control) |  | 1.04 fold enrichment (6-mer frequency, TF over GST control) | 1.05 fold enrichment (6-mer frequency, TF over GST control) | 1.02 fold enrichment (6-mer frequency, TF over GST control) | 1.04 fold enrichment (6-mer frequency, TF over GST control) |  |  |  | 1.02 fold enrichment (6-mer frequency, TF over GST control) |  | 1.07 fold enrichment (6-mer frequency, TF over GST control) | 1.05 fold enrichment (6-mer frequency, TF over GST control) | 1 fold enrichment (6-mer frequency, TF over GST control) | 1.02 fold enrichment (6-mer frequency, TF over GST control)
